Composite z-score and z-score data for 7 molecules are collected here from PubChem BioAssay.

“And” between values parts separate entries of the source, which are not always exact repeats. Equal entries are not always repeated. The source made the active and inactive calls. Unless noted, the rule behind the calls is not given here.

Assay [1] in a line: compounds binding Alexa647 anti-His antibody – biochemical, small-molecule microarray, 635 nm fluorescence, artefact control for SMM control protein annotation, primary screen (AID 1128).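 Note: score merges feature fluorescence with signal-to-noise for each printed compound spot.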 The conditions noted are these: higher = more signal.
The subject of assay [2] is Human papillomavirus type 1a E7 protein (residues 1-88). Kind of assay: HPV1a E7 small-molecule binders, primary screen, biochemical, small-molecule microarray, residues 1-88, 635 nm (AID 1129). The conditions noted are these: small-molecule microarray binding, fluorescence 635 nm; higher = more signal.
In assay [3] the target is Focal adhesion kinase 1 (Homo sapiens) (UniProt Q05397). Kind of assay: PTK2 protein binding on printed compound slides – biochemical, small-molecule microarray, 635/667 nm fluorescence, BSA, DTT, primary screen (AID 1130).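 Note: composite of spot emission at 667 nm and signal to noise over triplicate slides.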 The conditions noted are these: 635 nm fluorescence, higher = more signal.
Focal adhesion kinase 1 (Homo sapiens), sequence (Q05397 whole entry, looked up): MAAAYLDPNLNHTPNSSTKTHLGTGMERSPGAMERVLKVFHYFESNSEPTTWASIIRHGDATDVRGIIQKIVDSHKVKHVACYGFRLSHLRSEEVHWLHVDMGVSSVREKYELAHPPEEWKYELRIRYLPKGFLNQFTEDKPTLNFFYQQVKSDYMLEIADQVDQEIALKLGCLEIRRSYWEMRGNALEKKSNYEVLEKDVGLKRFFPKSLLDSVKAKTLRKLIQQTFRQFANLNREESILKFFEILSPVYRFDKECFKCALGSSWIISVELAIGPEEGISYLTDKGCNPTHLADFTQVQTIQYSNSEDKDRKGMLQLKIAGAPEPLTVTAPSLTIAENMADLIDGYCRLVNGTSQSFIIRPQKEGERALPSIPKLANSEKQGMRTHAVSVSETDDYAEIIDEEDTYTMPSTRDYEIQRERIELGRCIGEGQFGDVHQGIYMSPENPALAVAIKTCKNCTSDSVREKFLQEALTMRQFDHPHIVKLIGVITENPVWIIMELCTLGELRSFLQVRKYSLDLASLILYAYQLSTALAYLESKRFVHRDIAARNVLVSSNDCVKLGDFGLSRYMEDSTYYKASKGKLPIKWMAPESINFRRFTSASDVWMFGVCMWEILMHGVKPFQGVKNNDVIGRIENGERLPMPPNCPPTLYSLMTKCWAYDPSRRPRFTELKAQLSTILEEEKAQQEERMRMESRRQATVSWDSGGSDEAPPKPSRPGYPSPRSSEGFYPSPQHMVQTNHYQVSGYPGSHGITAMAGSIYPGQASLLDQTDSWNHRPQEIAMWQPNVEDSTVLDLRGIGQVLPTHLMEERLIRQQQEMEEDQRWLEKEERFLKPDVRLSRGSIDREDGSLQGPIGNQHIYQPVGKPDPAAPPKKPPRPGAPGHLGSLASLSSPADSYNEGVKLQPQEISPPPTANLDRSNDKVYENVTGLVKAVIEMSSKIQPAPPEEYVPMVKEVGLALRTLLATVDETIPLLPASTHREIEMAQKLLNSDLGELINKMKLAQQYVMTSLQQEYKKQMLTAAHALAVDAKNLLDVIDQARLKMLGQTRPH
Assay [4] deals with Fibrinogen (Alexa647-labelled). Kind of assay: Alexa647-fibrinogen binding to printed small molecules – biochemical, small-molecule microarray, 635/667 nm fluorescence, artefact control for SMM control-protein annotation, profiling panel (AID 1131).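 Note: z-score merges 667 nm fluorescence with per-spot signal-to-noise over triplicate slides.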 Particulars: fibrinogen-A647 binding fluorescence, higher = more signal.
Assay [5] concerns the target Follistatin (Homo sapiens) (UniProt P19883). Kind of assay: FST protein binding to printed compounds – biochemical, small-molecule microarray, 635/667 nm fluorescence, primary screen (AID 1132). Particulars: 635 nm fluorescence, higher = more signal.
Assay [6] concerns the target Fibroblast growth factor 2 (Homo sapiens) (UniProt P09038). Kind of assay: basic fibroblast growth factor binding to printed compounds – biochemical, small-molecule microarray, 635/667 nm fluorescence, primary screen (AID 1133). Particulars: FGF2, fluorescence 635/667, higher = more signal.
Assay [7] in a line: JC-1 mitochondrial potential readout, lung cancer cells – cell-based, A549, JC-1 fluorescence, basal, 24 h, 100 nL, profiling panel (AID 1138).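 Note: A549 lung adenocarcinoma cells under basal conditions with no added stimulus; test concentration not given here.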 Particulars: higher = more signal.
The next assay has as its system Lefty1. Kind of assay: Lefty1 protein binding to printed compounds – biochemical, small-molecule microarray, 635/667 nm fluorescence, primary screen (AID 1139). Particulars: fluorescence 635/667, higher = more signal.
Assay [8] deals with wheat germ agglutinin (Triticum aestivum), Alexa647-labelled. Kind of assay: Alexa647-WGA lectin binding to printed small molecules – biochemical, small-molecule microarray, 635/667 nm fluorescence, artefact control for SMM control-protein annotation, profiling panel (AID 1140).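 Note: score merges 667 nm feature emission with signal to noise over triplicate slides.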 The conditions noted are these: WGA-A647 binding, 635 nm fluorescence, higher = more signal.
The target in assay [9] is Luciferin 4-monooxygenase (Photinus pyralis) (UniProt P08659). Kind of assay: inhibition of purified Photinus pyralis luciferase – biochemical, luminescence, purified enzyme, 2006 set, primary screen (AID 1141).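 Note: cell-free assay with purified firefly luciferase at 100 ng per well in PBS; test concentration not given here.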 The conditions noted are these: purified firefly luciferase, SteadyGlo luminescence, 30 min; higher = more signal, called active from +8 up or from −8 down.
Luciferin 4-monooxygenase (Photinus pyralis), sequence (P08659 whole entry, looked up): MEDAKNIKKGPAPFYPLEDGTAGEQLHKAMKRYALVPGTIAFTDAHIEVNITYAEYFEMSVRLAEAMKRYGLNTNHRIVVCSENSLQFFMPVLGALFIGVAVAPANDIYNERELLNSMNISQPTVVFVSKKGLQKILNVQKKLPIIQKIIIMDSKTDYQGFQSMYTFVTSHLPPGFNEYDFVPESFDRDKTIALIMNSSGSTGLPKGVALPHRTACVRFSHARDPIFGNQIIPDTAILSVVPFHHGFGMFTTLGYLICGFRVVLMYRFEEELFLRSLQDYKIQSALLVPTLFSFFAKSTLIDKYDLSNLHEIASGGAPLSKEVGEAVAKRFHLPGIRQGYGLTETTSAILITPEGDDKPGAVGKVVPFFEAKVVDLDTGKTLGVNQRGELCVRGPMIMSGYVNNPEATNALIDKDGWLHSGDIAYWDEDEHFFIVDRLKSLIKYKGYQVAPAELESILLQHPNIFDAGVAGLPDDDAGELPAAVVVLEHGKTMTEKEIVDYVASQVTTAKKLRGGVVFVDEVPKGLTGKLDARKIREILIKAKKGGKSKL
Assay [10] deals with Wnt5a (protein binding on small-molecule microarray). Kind of assay: small molecules binding Wnt5a protein – biophysical, small-molecule microarray, 635/667 nm fluorescence, primary screen (AID 1142).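 Note: fluorescence read at 667 nm with signal to noise per printed feature.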 Particulars: 635 nm fluorescence, higher = more signal.
Assay [11] is described as follows: ATP-based viability of Huh7 replicon cells – cell-based, CellTiter-Glo luminescence, basal, 48 h, cytotoxicity control for HCV replication inhibitor project, primary screen (AID 1143).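 Note: Huh7 hepatoma cells carrying a hepatitis C replication reporter with no stimulus; test concentration not given here.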 Particulars: higher = more signal, called active from +8 up or from −8 down.
Assay [12] in a line: Pseudomonas biofilm growth suppression – PAO1 strain, BacTiter-Glo luminescence, LB-PBS, primary screen (AID 1144). Particulars: P. aeruginosa PAO1 biofilm, 12 h, higher = more signal.
The nature of assay [13]: basal CRE-LacZ reporter activity in PC12 – cell-based, unstimulated, primary screen (AID 1145). The conditions noted are these: no forskolin, luminescence, 4.5 h, higher = more signal, called active from +8 up or from −8 down.
A short description of assay [14]: forskolin-driven CRE-LacZ activity in PC12 – cell-based, CRE-LacZ reporter, forskolin-stimulated, primary screen (AID 1146).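 Note: PC12 cells with 6xCRE LacZ reporter stimulated by forskolin 10 µM; beta-galactosidase reporter signal reflecting CREB driven transcription.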 The conditions noted are these: luminescence, 4.5 h, higher = more signal, called active from +8 up or from −8 down.
Assay [15] addresses Streptavidin (Streptomyces avidinii) (UniProt P22629). Kind of assay: compounds binding control protein streptavidin – biophysical, small-molecule microarray, 635/667 nm fluorescence, artefact control for SMM compound annotation, primary screen (AID 1147).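 Note: signal reflects streptavidin binding to arrayed compounds as a control protein.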 Particulars: higher = more signal.
Assay [16] in a line: probe aInhba binding on compound microarray – biochemical, small-molecule microarray, 635/667 nm fluorescence, primary screen (AID 1148).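 Note: score merges 667nm spot fluorescence with signal-to-noise for antibody binding to printed compounds.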 Particulars: higher = more signal.
The target in assay [17] is Torsin-1A (Homo sapiens) (UniProt O14656). Kind of assay: TOR1A wild-type binding on microarray – cell lysate, small-molecule microarray, lysate, 635/667 nm, primary screen (AID 1149). The conditions noted are these: COS7 hTOR1A-WT lysate, 635 nm fluorescence, higher = more signal.
Torsin-1A (Homo sapiens), sequence (O14656 whole entry, looked up): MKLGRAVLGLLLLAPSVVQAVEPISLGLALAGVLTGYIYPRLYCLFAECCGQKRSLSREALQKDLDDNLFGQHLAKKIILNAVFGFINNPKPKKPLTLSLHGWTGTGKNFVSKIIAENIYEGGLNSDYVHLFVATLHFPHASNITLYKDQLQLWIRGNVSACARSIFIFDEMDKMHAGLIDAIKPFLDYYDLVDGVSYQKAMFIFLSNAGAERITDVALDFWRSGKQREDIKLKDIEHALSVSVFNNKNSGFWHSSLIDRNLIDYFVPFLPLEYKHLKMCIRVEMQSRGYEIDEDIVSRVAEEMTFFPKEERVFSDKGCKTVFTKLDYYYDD
The target is the same in assay [18]. Kind of assay: torsin A mutant lysate binding on microarrays – cell lysate, small-molecule microarray, COS7 lysate, 635/667 nm fluorescence, primary screen (AID 1150).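 Note: score pools 667 nm emission and signal to noise measuring lysate protein binding.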 The conditions noted are these: COS7 hTOR1A mutant lysate, 635 nm fluorescence, higher = more signal.
The subject of assay [19] is Sonic hedgehog protein (Shh). Kind of assay: Sonic hedgehog microarray binding compounds – biochemical, small-molecule microarray, 635/667 nm fluorescence, primary screen (AID 1151).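 Note: Shh protein binding to compounds spotted on small-molecule microarray slides; score combines spot fluorescence intensity with signal-to-noise across triplicate slides.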 The conditions noted are these: 635 nm fluorescence, higher = more signal.

Fibroblast growth factor 2 (Homo sapiens), sequence (P09038 whole entry, looked up): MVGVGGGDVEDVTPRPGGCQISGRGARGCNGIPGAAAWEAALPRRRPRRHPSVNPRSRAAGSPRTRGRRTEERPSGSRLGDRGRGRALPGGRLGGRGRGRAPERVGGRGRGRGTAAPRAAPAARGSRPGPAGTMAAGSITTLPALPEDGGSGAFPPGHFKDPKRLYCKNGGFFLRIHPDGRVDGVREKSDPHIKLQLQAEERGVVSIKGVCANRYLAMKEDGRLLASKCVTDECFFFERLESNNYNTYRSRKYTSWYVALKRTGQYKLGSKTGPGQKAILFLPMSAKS
Follistatin (Homo sapiens), sequence (P19883 whole entry, looked up): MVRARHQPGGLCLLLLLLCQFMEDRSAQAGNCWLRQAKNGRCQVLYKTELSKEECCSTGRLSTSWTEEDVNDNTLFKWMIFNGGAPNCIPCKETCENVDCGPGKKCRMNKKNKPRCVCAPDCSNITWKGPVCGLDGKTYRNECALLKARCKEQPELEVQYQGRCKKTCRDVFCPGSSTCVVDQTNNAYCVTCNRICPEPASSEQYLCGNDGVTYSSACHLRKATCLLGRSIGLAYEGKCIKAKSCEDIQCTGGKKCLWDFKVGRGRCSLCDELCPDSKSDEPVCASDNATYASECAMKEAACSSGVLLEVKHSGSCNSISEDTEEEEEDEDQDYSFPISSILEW
Streptavidin (Streptomyces avidinii), sequence (P22629 whole entry, looked up): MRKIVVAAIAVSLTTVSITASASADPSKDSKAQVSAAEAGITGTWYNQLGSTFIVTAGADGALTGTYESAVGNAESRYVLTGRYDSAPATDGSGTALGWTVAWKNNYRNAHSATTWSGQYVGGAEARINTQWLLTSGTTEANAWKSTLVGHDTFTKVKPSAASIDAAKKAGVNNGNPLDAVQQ

For `COc1ccc(-c2ccc3c(n2)CCCN3CC(O)CN2CCCc3nc(-c4ccc(Br)cc4)ccc32)cc1` (stereo not given), the composite z-score was 1.33 and 1.2 in assay [1]; 0.601 and 0.387 in assay [2]; 0.665 and 0.748 in assay [3]; 0.572 and 0.757 in [4]; 0.922 and 0.796 in assay [5]; 0.6 and 0.609 in [6]. Besides, the composite z-score was 1.02 and 0.514 with Lefty1; 0.557 and 0.333 in assay [8]; 0.353 and 0.0813 in assay [10]; 1.41 and 0.932 in assay [15]; 0.136 and 0.204 in assay [16]; 0.438 and 0.224 in the assay with Torsin-1A (Homo sapiens) [17]. Also, the composite z-score is 0.528 and 0.588 with Torsin-1A (Homo sapiens) [18]; 1.03 and 0.76 in assay [19]. Moreover, the z-score in [7] was 1.45 and 0.555; in assay [9], -0.254 (inactive) and 0.147 (inactive); in [11] it was -1.86 (inactive) and -0.196 (inactive); in assay [12] it was 0.766 (inactive) and 0.0378 (inactive); in assay [13], -0.434 (inactive) and -0.161 (inactive); in assay [14], -0.152 (inactive) and -0.116 (inactive).
With `CO[C@H]1COC(=O)CC=C[C@@H](C)COC(=O)[C@@H](OCc2ccccc2)C=C[C@@H]1C`, the composite z-score in assay [1] was 0.563; in [2], -1.07; in assay [3] it was -0.279; in assay [4], -1.44; in assay [5], 1.47; in assay [6] it was 1.74. Also, the composite z-score with Lefty1 is 1.65; in [8], -1.13; in [10] it was -0.134; in [15], 0.999; in [16], -0.3; with Torsin-1A (Homo sapiens) [17], 2.35. For the same molecule, the composite z-score was found to be 2.28 with Torsin-1A (Homo sapiens) [18] and 1.96 in assay [19]. The z-score in assay [7] is 1.8; in assay [9], -0.917 (inactive); in assay [11] it was -0.356 (inactive); in [12] it was 0.106 (inactive); in assay [13], 0.79 (inactive); in [14] it was -0.471 (inactive).
On to `O=c1n(-c2ccccc2)c(=O)n2n1CC[C@@H]1C(=NOC[C@@H](O)COCc3ccco3)[C@H]3O[C@H]3[C@@H](O)[C@@H]12`, for which the composite z-score was 0.196 and 1.9 in assay [1]; 0.0776 and -0.425 in assay [2]; 0.828 and -0.367 in assay [3]; -0.309 and -0.105 in assay [4]; 1.15 and 0.461 in assay [5]; 1.02 and 0.96 in assay [6]. In addition, the composite z-score with Lefty1 is 1.43 and 0.459; in [8] it was -0.392 and 0.0106; in [10], 0.0145 and -0.152; in [15] it was 0.312 and 0.0894; in assay [16] it was -0.0963 and -0.0407; with Torsin-1A (Homo sapiens) [17] it was 0.716 and 0.965. The composite z-score with Torsin-1A (Homo sapiens) [18] is 0.289 and 0.457; in assay [19], 1.7 and 0.769. The z-score in assay [7] is -0.642 and -0.729; in assay [9], 0.0662 (inactive) and -0.214 (inactive); in assay [11], -2.38 (inactive) and 1.16 (inactive); in [12] it was -0.58 (inactive) and 0.962 (inactive); in assay [13], 0.875 (inactive) and -0.227 (inactive); in assay [14] it was -0.218 (inactive) and 0.761 (inactive).
Turning to `CC(C)=NOC[C@@H](O)COCc1ccco1`, the composite z-score is 1.27 in assay [1]; -1.73 in assay [2]; -0.395 in assay [3]; -1.83 in assay [4]; 0.112 in [5]; 0.782 in assay [6]. Also, the composite z-score is -0.181 in the assay with Lefty1; -0.988 in assay [8]; -0.0761 in assay [10]; -0.499 in assay [15]; -0.003 in assay [16]; -0.469 with Torsin-1A (Homo sapiens) [17]. For the same molecule, the composite z-score with Torsin-1A (Homo sapiens) [18] was determined as 2.08; in [19] it was 0.712. The z-score was 0.354 in assay [7]; -1.28 (inactive) in assay [9]; 0.326 (inactive) in assay [11]; -0.209 (inactive) in assay [12]; -1.71 (inactive) in assay [13]; -0.619 (inactive) in assay [14].
With `CC(C)C(=O)N[C@@H]1CCCN1C(=O)C=Cc1ccccc1`, the composite z-score in [1] was determined as 0.108; in assay [2], 0.746; in [3] it was 0.746; in assay [4], 0.494; in [5], 0.541; in [6], 0.565. The composite z-score with Lefty1 was 0.813; in assay [8], -0.0087; in [10] it was -0.0494; in [15] it was 0.504; in assay [16], -0.0216; in the assay with Torsin-1A (Homo sapiens) [17], 0.841. Besides, the composite z-score in the assay with Torsin-1A (Homo sapiens) [18] came to 0.448; in assay [19] it was 0.605. The z-score in assay [7] was 1.81; in assay [9] it was -0.489 (inactive); in assay [11], 0.135 (inactive); in [12] it was 1.06 (inactive); in [13], 0.56 (inactive); in [14] it was 0.685 (inactive).
Turning to `COC(=O)[C@@]1(Cc2ccccc2)[C@H]2c3cc(C(=O)N(C)C)n(C[C@H](O)CO)c3C[C@H]2CN1C(=O)c1ccccc1`, the composite z-score was 0.456 and 0.65 in [1]; 0.23 and 0.965 in assay [2]; 0.805 and 0.641 in assay [3]; 0.948 and 0.223 in assay [4]; -0.342 and 0.453 in assay [5]; -0.378 and -0.271 in [6]. Besides, the composite z-score in the assay on Lefty1 was -0.6 and -0.308; in [8], 0.877 and -0.0476; in [10], -0.19 and 0.0986; in assay [15], -0.0247 and 0.888; in [16] it was -0.0817 and 0.223; in the assay with Torsin-1A (Homo sapiens) [17], -0.593 and 0.132. Besides, the composite z-score was 0.492 and 0.92 with Torsin-1A (Homo sapiens) [18]; -0.39 and -1.19 in assay [19]. The z-score in assay [7] was 0.207 and 0.034; in assay [9], 0.665 (inactive) and 1.66 (inactive); in [11], 0.0129 (inactive) and 0.255 (inactive); in [12] it was -0.256 (inactive) and -0.607 (inactive); in assay [13], 1.35 (inactive) and 0.204 (inactive); in assay [14], 0.756 (inactive) and -0.209 (inactive).
As to `CCCNC(=O)OC[C@H]1O[C@H](CCON=C(C)CCN2CCc3nc(-c4ccccc4)c(-c4ccccc4)cc3C2)C=C[C@@H]1Oc1ccc(OC)cc1`, the composite z-score in assay [1] came to 1.29; in [2], 0.0969; in assay [3], 0.301; in [4], 0.283; in [5], 0.295; in assay [6] it was 0.279. Besides, the composite z-score with Lefty1 was 0.236; in assay [8], 0.356; in [10] it was 0.156; in [15], 0.114; in [16], -0.152; with Torsin-1A (Homo sapiens) [17], 0.479. In addition, the composite z-score was 0.302 with Torsin-1A (Homo sapiens) [18] and 0.449 in [19]. In addition, the z-score was 1.87 in [7]; -0.076 (inactive) in assay [9]; -0.81 (inactive) in [11]; -0.158 (inactive) in assay [12]; 2.49 (inactive) in assay [13]; -0.113 (inactive) in [14].
